Assay [1] can be described thus: stimulators of nuclear beta-catenin in C2C12, primary screen, imaging, WNT3A-conditioned medium, mouse C2C12, NPC library (AID 1117326; in the data active = nuclear beta-catenin stimulation mostly above about 4.2%, no sharp cut-off; inactive = mostly below about 10%). The note with it: stronger effect = higher value.
Assay [2] is described as follows: stimulators of insulin release from INS-1E, primary screen, cell-based, 5 mM glucose, NPC library (AID 1117329;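 active = compound raises insulin release from rat beta cells at 5 mM glucose, no numeric limit stated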). The note with it: rat INS-1E insulin secretion, at 10 µM, stronger effect = higher value.
Assay [3] can be described thus: growth inhibition of GSK3B-pretreated HCT116 cells – cell-based, CellTiter-Glo, 0.2 to 20 µM (AID 1117336;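 active = compounds lowering colon cancer cell viability after pretreatment blocking the GSK3B kinase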). The note with it: HCT116 viability after GSK3B inhibitor, at 20 µM, stronger effect = higher value. (In general: ATP-based viability assays read luminescence as a measure of living cells.)
Assay [4] can be described thus: inhibition of endothelial tube formation, primary screen, imaging, VEGF stimulated, CD31 staining, tube area, NPC library (AID 1117340). As to conditions: VEGF-stimulated ADSC/ECFC co-culture, at 10 µM, stronger effect = higher value.
Assay [5] is described as follows: glucagon-like peptide 1 release enhancers, primary assay, NCI-H716 cell line, NPC library (AID 1117341;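 active = compound raises GLP1 secretion from the human gut endocrine cells, with no numeric limit stated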). As to conditions: NCI-H716 cells, at 10 µM, stronger effect = higher value.
Assay [6] is described as follows: HCT116 colon cancer cell growth inhibition, primary screen, CellTiter-Glo luminescence, NPC library (AID 1117342;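 active = compounds that lower survival of HCT116 colon cancer cells in the luminescence readout, no numeric limit stated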). As to conditions: at 20 µM (top of the series).
Assay [7] in a line: CellTiter-Glo luminescent readout of SW480 viability loss, NPC library primary (AID 1117343;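 active = compounds that lower viability of the colon cancer cells in the luminescence readout, with no numeric limit stated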). The note with it: CellTiter-Glo luminescence; at 20 µM (top of the series).
Assay [8] is described as follows: decreased DLD-1 cellular survival, CellTiter-Glo luminescent readout, NPC compound collection, primary HTS (AID 1117346;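 active = compounds that lower survival of DLD-1 colon cancer cells in the luminescence readout, no cutoff given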). The note with it: DLD-1 viability, CellTiter-Glo luminescence; at 20 µM (top of the series).
The target of assay [9] is 6-phosphogluconate dehydrogenase, decarboxylating (Homo sapiens) (UniProt P52209). Description: 6PGD enzyme inhibitors, primary screen, biochemical, human, recombinant enzyme, NADPH absorbance (AID 1159550;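 active = at least 20% inhibition of 6-phosphogluconate dehydrogenase activity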). As to conditions: recombinant 6PGD, NADPH absorbance 341 nm; at 10 µM; stronger effect = higher value.
For assay [10], the system named is Aerobactin synthetase IucA (Klebsiella pneumoniae hvKP1). The experiment in a line: Biochemical IucA enzyme inhibition primary screen of the Spectrum library (AID 1346200; call rule not given here;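 also: 100% = wells without compound and 0% = wells lacking enzyme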). The note with it: malachite green pyrophosphate, A620, at 8 µM, stronger effect = lower value.
Assay [11] deals with NAD(+) hydrolase SARM1 (Homo sapiens) (UniProt Q6SZW1). The experiment in a line: SARM1 TIR NADase inhibitors, cell lysate, NAD-Glo luminescence (AID 1508614;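 active = compound whose remaining NAD level is above about 45 nM, limit read from the data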;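 also: higher remaining NAD means stronger inhibition of SARM1 NADase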). As to conditions: SAM-TIR HEK293T lysate NADase, at 1 µM, stronger effect = higher value.
For assay [12], the target named is Mitogen-activated protein kinase 7 (Homo sapiens) (UniProt Q13164). Description: ERK5 transactivation activators in reporter cells, primary screen, cell-based, HTS (AID 1508626;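 active = luciferase signal above three times the same-plate solvent-only control wells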;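 also: luciferase driven by Gal4-ERK5 fusion binding five Gal4 sites before minimal TATA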). The note with it: HeLa Gal4-ERK5 transactivation, 18 h, at 5 µM, stronger effect = higher value.
The nature of assay [13]: differential killing of epithelial or mesenchymal cells, primary screen, imaging, PC-3E GFP, TEM4-18 mCherry, co-culture (AID 1345086;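 active = compounds killing one labelled cell type while sparing the other, by normalised counts and ratio limits, not self-fluorescent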;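 as to all read-outs here: cells exposed to compound for 72 h before imaging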;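 as to red/green cell ratio (normalised): normalised mesenchymal count divided by normalised epithelial count so high means epithelial killing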). The note with it: imaging cell counts, at 1 µM; for red/green cell ratio (normalised): actives lie on both sides.
The nature of assay [14]: sensitizers of A549 cells to miR-34 induction, primary screen, imaging, A549 dox-inducible miR-34, nuclei and caspase counts (AID 1347080;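 active = compounds whose cell count with miR-34 switched on is under 0.7 times the count with it off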). The note with it: A549 miR-34 inducible, Hoechst nuclei count, 48 h.
Assay [15] in a line: suppressors of polyQ aggregation in yeast, 75Q-TubU reporter (AID 1593). The note with it: Yeast 75Q polyglutamine aggregation reporter.
Assay [16] is described as follows: inhibitors of mitochondrial cytochrome c release, biochemical, purified mitochondria (AID 1603).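 Also: mouse liver mitochondria challenged with calcium chloride; signal normalized to the plate average as 100%.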 As to conditions: stronger effect = lower value.
Assay [17] in a line: inhibitors of polyQ protein aggregation (AID 1604). The note with it: polyglutamine-induced protein aggregation inhibition assay; stronger effect = higher value; tested at 2.5 µM.
Assay [18] is described as follows: liver-stage malaria parasite growth inhibition, primary screen, cell-based, HepG2, luciferase luminescence, HepG2 viability (AID 624349; in the data active = parasite load remaining mostly below about 12%, no sharp cut-off; inactive = mostly above about 10%;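 also: 100% = mean of DMSO negative control wells on the same plate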). The note with it: P. berghei liver stage in HepG2, luciferase luminescence, concentration not given here; parasite load remaining: stronger effect = lower value; viability: measured here: HepG2 viability without parasites.
The nature of assay [19]: survival rescue of mitochondrial mutant cells in low glucose, primary screen, MELAS cybrids, Rieske KO mouse fibroblasts, CellTiter-Glo (AID 1508586;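 active = mean z-score across replicates of 1.96 or higher in either the MELAS or the Rieske mutant cell line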;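 also: z relative to plate mean and SD of compound and empty wells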).
Setting [20] is: measured here: epithelial PC-3E GFP cell survival.
Setting [21] is: measured here: mesenchymal TEM4-18 mCherry cell survival.
[22] abbreviates: measured here: relative caspase fold change +Dox/-Dox.
Setting [23] is: measured here: total cells with miR-34 induction, stronger effect = lower value.
Setting [24] is: measured here: total cells without miR-34 induction.
Where [25] appears, read: MELAS cybrid survival, CellTiter-Glo 48 h, stronger effect = higher value.
[26] abbreviates: Rieske KO mouse fibroblast survival, CellTiter-Glo 72 h.

“And” between values parts separate entries of the source, which are not always exact repeats. Equal values may be shown once. A structure can be active in one record and inactive in another. The source made the active and inactive calls.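 The calls were made as follows, unless noted: active = compound that reduces growth-factor-driven endothelial tube area in a mixed cell culture, no cutoff stated; inactive = the rest.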

The term inhibition denotes the relative decrease from the control value, in per cent. One may read the viability as a per cent measure of how many cells are alive, often set against a control.

Sequence of Mitogen-activated protein kinase 7 (Homo sapiens) (Q13164 whole entry, looked up, the tested form may be a part): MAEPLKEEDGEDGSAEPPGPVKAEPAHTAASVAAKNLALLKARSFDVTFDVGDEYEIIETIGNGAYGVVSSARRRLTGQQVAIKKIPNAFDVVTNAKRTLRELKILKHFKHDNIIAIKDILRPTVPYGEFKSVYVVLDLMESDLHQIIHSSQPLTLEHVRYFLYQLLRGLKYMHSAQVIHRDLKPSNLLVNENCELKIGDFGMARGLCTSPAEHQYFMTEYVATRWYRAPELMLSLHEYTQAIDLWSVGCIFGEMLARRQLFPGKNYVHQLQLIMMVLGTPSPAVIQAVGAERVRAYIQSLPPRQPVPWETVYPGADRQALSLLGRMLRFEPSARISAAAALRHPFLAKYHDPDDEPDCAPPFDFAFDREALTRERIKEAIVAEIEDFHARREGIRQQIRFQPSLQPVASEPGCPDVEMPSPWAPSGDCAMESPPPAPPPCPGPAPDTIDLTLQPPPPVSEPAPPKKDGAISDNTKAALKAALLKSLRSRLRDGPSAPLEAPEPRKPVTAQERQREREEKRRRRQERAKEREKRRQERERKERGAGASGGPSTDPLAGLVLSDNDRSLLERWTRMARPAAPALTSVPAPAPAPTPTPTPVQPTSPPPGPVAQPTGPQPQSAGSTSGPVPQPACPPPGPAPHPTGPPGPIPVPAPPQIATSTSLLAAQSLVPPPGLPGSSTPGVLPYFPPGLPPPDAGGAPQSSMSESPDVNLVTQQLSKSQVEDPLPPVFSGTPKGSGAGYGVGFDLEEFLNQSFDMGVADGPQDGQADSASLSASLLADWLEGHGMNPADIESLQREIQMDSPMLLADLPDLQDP
Sequence of 6-phosphogluconate dehydrogenase, decarboxylating (Homo sapiens) (P52209 whole entry, looked up): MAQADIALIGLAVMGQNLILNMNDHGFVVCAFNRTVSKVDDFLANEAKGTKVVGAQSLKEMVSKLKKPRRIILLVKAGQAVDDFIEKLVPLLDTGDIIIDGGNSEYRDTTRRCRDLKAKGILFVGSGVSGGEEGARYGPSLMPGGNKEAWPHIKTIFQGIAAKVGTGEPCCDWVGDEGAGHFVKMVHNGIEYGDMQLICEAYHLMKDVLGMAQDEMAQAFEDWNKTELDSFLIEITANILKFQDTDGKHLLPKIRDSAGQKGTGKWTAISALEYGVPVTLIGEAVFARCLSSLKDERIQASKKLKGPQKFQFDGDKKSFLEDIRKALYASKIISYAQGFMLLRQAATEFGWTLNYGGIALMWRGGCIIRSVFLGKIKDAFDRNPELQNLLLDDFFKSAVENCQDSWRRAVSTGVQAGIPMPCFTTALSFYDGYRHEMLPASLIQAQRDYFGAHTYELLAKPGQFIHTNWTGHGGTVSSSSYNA
Sequence of NAD(+) hydrolase SARM1 (Homo sapiens) (Q6SZW1 whole entry, looked up, the tested form may be a part): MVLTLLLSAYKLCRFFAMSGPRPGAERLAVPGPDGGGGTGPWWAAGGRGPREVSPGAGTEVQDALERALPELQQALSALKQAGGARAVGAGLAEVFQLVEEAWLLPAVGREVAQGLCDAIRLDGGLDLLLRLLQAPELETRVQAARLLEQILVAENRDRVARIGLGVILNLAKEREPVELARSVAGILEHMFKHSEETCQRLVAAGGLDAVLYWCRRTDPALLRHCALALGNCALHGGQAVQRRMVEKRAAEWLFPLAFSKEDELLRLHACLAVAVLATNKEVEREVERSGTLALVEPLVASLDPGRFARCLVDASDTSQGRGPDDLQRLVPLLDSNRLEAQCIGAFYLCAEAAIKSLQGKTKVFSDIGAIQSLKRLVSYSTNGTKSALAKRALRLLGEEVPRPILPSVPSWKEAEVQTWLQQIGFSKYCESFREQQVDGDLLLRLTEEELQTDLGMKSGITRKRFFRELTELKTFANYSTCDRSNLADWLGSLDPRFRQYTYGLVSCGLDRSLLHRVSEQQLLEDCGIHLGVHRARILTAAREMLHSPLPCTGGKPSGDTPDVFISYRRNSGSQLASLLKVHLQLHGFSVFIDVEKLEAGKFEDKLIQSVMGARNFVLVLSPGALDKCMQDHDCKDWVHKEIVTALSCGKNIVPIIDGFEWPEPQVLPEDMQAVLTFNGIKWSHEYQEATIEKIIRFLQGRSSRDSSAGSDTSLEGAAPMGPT

In the case of `CCCCCCCCC(=O)NCc1ccc(O)c(OC)c1`, the nuclear beta-catenin stimulation in assay [1] (at 10 µM) is 2.1% (inactive); in assay [1] (stimulation, at 2 µM), 1.1%. The insulin secretion stimulation in assay [2] is -0.6% (inactive). In addition, the viability decrease in assay [3] was 4.5% (inactive). Further, the tube area decrease in assay [4] is 21.4% (inactive). Moreover, the GLP1 secretion stimulation in assay [5] is 4% (inactive). Moreover, the inhibition of viability in assay [6] is 1.8% (inactive). In addition, the results for the viability decrease (inhibition) in assay [7] and in [8] were 49.7% (inactive) and 11.7% (inactive), respectively. Moreover, the inhibition in assay [9] is -12.3% (inactive). Further, in assay [10], the activity remaining is 92.7% (inactive). Moreover, the remaining NAD in [11] was 10 nM (inactive). The luciferase signal in [12] is 52 AU (inactive).
For `COP(=S)(OC)Oc1ccc(SC)c(C)c1`, the nuclear beta-catenin stimulation in assay [1] (at 10 µM) was 1.4% (inactive); in assay [1] (stimulation, at 2 µM), 1.3%. In addition, the insulin secretion stimulation in assay [2] was -2.2% (inactive). For the same compound, the viability decrease in assay [3] is 16.1% (inactive). The tube area decrease in assay [4] was 13.4% (inactive). Moreover, the GLP1 secretion stimulation in assay [5] was -0.1% (inactive). For the same compound, the inhibition of viability in [6] was -20.4% (inactive). Further, the viability decrease (inhibition) was 89.6% (active) in assay [7] and 8.15% (inactive) in assay [8]. For the same compound, the inhibition in assay [9] was 9.75% (inactive). The red/green cell ratio (normalised) in [13] was 0.97 (inactive). The figures for the normalised cell number in assay [13] (setting [20]) and in assay [13] (setting [21]) were 1.03 and 1, respectively. In assay [10], the activity remaining was 92.7% (inactive). The fold change in assay [14] (stronger effect = lower value) is 0.917 (inactive); in [14] (setting [22]), 0.928. Further, the cell count came out at 9260 in assay [14] (setting [23]) and 10100 in assay [14] (setting [24]).
In assay [15], `CCCCCCCCCCCCCCCC[N+](C)(C)C` showed a score of 0.03. Besides, the cytochrome c release ratio in [16] stood at 2.11. In addition, the inhibition of aggregation in assay [17] was determined as 65.1%. The parasite load remaining in assay [18] is 86.4% (inactive) and 31.9% (inactive). Also, the viability in [18] is 75.1% and 81.2%. Further, the nuclear beta-catenin stimulation in assay [1] (at 10 µM) is 19.2% (inactive); in assay [1] (stimulation, at 2 µM), 9.4%. Also, the insulin secretion stimulation in assay [2] was -0.3% (inactive). Further, in [3], the viability decrease is 100% (active). For the same compound, the tube area decrease in assay [4] was 109% (active). Besides, the GLP1 secretion stimulation in [5] is 40.8% (active). In assay [6], the inhibition of viability was 102% (active). Besides, the figures for the viability decrease (inhibition) in assay [7] and in [8] were 123% (active) and 104% (active), respectively. Also, in assay [9], the inhibition was -5.61% (inactive). Besides, the red/green cell ratio (normalised) in assay [13] is 0.49 (inactive). The normalised cell number in assay [13] (setting [20]) came out at 0.64; in assay [13] (setting [21]) it was 0.31. For the same compound, the activity remaining in [10] is 108% (inactive). Besides, the fold change in assay [14] (stronger effect = lower value) was 0.616 (active) and 0.9 (inactive); in assay [14] (setting [22]) it was 3.21 and 2.28. For the same compound, the cell count in assay [14] (setting [23]) is 4400 and 4060; in assay [14] (setting [24]), 7150 and 4510. Further, the z-score in assay [19] (setting [25]) is -0.416 (inactive); in assay [19] (setting [26]) it was -0.288. Moreover, in assay [11], the remaining NAD is 10 nM (inactive). In addition, the luciferase signal in [12] is 96 AU (inactive).
In assay [15], `Clc1ccc(C(OCCN2CCCCC2)c2ccccc2)cc1` (stereo not given) showed a score of 1.14. Also, the cytochrome c release ratio in assay [16] was 1.33. The inhibition of aggregation in assay [17] was 66.7%. In [18], the parasite load remaining is 32.6% (inactive) and 77.7% (inactive). Also, the viability in assay [18] was 91.9% and 79.6%. The nuclear beta-catenin stimulation in [1] (at 10 µM) is 3.4% (inactive); in [1] (stimulation, at 2 µM) it was 2.6%. In addition, the insulin secretion stimulation in assay [2] is 11.4% (inactive). The viability decrease in assay [3] is -162% (inactive). Also, in assay [4], the tube area decrease is 4.5% (inactive). Further, the GLP1 secretion stimulation in [5] was 7.9% (inactive). In addition, the inhibition of viability in assay [6] is 25.5% (inactive). Besides, the viability decrease (inhibition) in assay [7] is 72.3% (active); in [8], 26.4% (inactive). For the same compound, the inhibition in assay [9] was 14.2% (inactive). For the same compound, the red/green cell ratio (normalised) in assay [13] is 0.83 (inactive). Besides, the normalised cell number was determined as 1.02 in assay [13] (setting [20]) and 0.85 in assay [13] (setting [21]). Besides, in assay [10], the activity remaining is 103% (inactive). Besides, the fold change in [14] (stronger effect = lower value) is 0.822 (inactive); in assay [14] (setting [22]) it was 1.27. Moreover, the cell count came out at 7820 in assay [14] (setting [23]) and 9510 in assay [14] (setting [24]). The values for the z-score in assay [19] (setting [25]) and in assay [19] (setting [26]) were -1.82 (inactive) and -0.41, respectively. For the same compound, in assay [11], the remaining NAD is 10 nM (inactive). Further, in [12], the luciferase signal is 180 AU (active).

Source of the values: PubChem BioAssay.
